# Measurements: ChEMBL document CHEMBL3988442, “University of Dundee, Small-Polar-MMV Screening Library” (2021)
# For some assays here: Entries with a potency or affinity are not part of this list.
# Columns and labels:
# Design in all cases: scale not given: direction of the effect not stated beside the values
# [1] = target: Protein translocase subunit SecA (Escherichia coli (strain K12)) (UniProt P10408); experiment: Assay to Identify E. coli SecA ATPase Inhibitors; assay type: functional; conditions: 30 µM
# [2] = target: T1, Ubiquitin-activating enzyme e1, putative (Leishmania donovani (strain BPK282A1)) (UniProt E9BSI1); experiment: Leishmania donovani Ubiquitin Activating Enzyme (LdE1); assay type: functional; conditions: 30 µM
# T1 sequence (whole entry): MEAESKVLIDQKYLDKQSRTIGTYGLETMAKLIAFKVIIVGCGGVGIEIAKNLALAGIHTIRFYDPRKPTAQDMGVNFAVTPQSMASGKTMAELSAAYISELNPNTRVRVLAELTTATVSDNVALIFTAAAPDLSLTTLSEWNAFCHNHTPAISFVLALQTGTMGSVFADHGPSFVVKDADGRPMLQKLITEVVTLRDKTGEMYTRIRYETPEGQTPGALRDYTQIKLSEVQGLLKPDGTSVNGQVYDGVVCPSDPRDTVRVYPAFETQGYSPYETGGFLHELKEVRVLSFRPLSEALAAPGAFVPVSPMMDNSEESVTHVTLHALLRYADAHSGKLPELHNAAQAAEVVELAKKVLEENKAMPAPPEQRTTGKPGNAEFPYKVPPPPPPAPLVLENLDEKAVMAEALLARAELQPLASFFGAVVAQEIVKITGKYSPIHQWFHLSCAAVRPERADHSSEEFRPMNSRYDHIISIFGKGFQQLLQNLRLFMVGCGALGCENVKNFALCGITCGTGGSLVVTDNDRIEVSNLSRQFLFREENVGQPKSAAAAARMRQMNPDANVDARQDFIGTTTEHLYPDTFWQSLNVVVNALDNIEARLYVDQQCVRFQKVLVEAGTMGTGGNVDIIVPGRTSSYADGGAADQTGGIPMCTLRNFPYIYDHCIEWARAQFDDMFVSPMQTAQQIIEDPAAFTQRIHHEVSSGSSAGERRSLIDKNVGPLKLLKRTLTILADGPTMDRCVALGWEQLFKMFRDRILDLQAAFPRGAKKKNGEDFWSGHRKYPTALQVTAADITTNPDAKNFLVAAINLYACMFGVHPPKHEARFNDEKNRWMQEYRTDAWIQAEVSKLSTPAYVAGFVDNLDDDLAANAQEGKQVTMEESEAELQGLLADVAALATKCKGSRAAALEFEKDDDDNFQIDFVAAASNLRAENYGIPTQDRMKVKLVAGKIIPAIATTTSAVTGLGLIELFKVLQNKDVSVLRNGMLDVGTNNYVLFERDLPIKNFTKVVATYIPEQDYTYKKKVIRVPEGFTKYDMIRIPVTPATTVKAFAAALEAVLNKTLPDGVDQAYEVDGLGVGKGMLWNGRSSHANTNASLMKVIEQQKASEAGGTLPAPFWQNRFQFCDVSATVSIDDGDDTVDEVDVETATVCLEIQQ
# [3] = target: AMP-activated protein kinase, AMPK (Homo sapiens) (UniProt P54646+O43741+P54619+Q9UGJ0+Q9Y478+Q13131+Q9UGI9); experiment: AMP-dependent Kinase enzyme assay. An in vitro enzyme assay that detects ADP turnover that is directly proportional to AMPK activity. This uses naive AMPK that is activated during the assay with MK-8722; assay type: functional; conditions: 30 µM
# [4] = target: Sialic acid-binding Ig-like lectin 9 (Homo sapiens) (UniProt Q9Y336); experiment: Hs-Siglec9 ALPHAscreen SOP 20170721; conditions: 10 µM
# [5] = tested on: Trypanosoma cruzi; experiment: Trypanosoma cruzi phosphomannomutase and mannose-1-phosphate guanylyltransferase assay; assay type: functional; conditions: 10 µM
# [6] = target: T2, Arginase-2, mitochondrial (Homo sapiens) (UniProt P78540); experiment: in vitro enzyme assay to detect the production of urea directly proportional to the activity of Arginase II; assay type: functional; conditions: 33.3 µM; note: in the data most compounds retested in dose-response had high values
# T2 sequence (whole entry): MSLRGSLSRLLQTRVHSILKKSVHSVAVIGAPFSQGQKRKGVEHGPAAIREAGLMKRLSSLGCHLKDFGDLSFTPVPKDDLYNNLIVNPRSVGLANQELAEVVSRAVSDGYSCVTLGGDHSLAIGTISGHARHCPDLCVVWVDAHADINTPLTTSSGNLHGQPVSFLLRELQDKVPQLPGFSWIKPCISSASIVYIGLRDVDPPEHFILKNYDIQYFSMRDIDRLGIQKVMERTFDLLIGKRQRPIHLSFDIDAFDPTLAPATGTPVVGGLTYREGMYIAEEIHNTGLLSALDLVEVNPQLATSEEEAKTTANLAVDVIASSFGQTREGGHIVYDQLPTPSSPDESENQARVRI
# [7] = target: T3, Proteasome subunit beta (Trypanosoma cruzi) (UniProt O96673); experiment: Trypanosoma cruzi proteasome chymotrypsin-like activity (TcProtChymo) assay.; note: in the data most compounds retested in dose-response had high values; assay type: functional; conditions: 9.37 µM
# T3 sequence (whole entry): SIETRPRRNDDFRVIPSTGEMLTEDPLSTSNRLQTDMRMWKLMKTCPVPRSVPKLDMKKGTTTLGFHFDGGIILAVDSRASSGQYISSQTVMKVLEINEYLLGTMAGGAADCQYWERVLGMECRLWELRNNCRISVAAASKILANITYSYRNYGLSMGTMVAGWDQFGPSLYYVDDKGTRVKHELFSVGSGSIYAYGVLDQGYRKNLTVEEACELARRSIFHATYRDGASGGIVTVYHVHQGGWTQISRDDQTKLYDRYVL
# [8] = species: Homo sapiens; experiment: To identify inhibition of the IFN signalling (Jak-Stat) pathway via expression of an eGFP reporter gene under the control of an IFN-stimulated response element (ISRE) containing MxA promoter.; assay type: functional; conditions: 30 µM
# [9] = target: T4, Tyrosyl-tRNA synthetase, putative (Trypanosoma cruzi (strain CL Brener)) (UniProt Q4DSP6); experiment: Trypanosoma cruzi tyrosyl tRNA synthetase (TcYRS) _High Tyrosine SOP; assay type: functional; conditions: 30 µM; note: in the data most compounds retested in dose-response had high values
# T4 sequence (whole entry): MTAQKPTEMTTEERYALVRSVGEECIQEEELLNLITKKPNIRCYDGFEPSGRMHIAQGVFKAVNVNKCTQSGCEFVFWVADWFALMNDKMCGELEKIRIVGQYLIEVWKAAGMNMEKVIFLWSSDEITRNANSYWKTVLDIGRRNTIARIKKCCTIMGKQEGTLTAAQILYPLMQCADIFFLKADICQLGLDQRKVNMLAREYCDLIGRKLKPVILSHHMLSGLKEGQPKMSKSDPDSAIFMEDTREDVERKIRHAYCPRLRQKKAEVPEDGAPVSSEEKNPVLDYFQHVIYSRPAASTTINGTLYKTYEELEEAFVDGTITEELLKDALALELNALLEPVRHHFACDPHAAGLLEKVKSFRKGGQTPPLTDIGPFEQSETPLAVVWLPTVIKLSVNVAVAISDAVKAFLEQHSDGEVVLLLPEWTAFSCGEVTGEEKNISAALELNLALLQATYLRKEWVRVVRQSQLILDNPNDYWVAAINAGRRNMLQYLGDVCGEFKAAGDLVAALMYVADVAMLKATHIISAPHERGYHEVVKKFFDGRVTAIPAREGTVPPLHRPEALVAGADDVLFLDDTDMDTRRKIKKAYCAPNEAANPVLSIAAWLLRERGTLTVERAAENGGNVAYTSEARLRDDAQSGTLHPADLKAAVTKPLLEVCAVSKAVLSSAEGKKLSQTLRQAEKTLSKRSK
# [10] = target: T4, Tyrosyl-tRNA synthetase, putative (Trypanosoma cruzi (strain CL Brener)); experiment: Trypanosoma cruzi tyrosyl tRNA synthetase (TcYRS) SOP; assay type: functional; conditions: 30 µM
# [11] = target: Chromo domain-containing protein 1 (Saccharomyces cerevisiae (strain ATCC 204508 / S288c) (Baker's yeast)) (UniProt P32657); experiment: ScCHD-1 Enzyme Inhibition Assay; assay type: functional; conditions: 30 µM; note: in the data most compounds retested in dose-response had high values
# Chromo domain-containing protein 1 (Saccharomyces cerevisiae (strain ATCC 204508 / S288c) (Baker's yeast)), sequence (P32657 whole entry, the tested form may be a part): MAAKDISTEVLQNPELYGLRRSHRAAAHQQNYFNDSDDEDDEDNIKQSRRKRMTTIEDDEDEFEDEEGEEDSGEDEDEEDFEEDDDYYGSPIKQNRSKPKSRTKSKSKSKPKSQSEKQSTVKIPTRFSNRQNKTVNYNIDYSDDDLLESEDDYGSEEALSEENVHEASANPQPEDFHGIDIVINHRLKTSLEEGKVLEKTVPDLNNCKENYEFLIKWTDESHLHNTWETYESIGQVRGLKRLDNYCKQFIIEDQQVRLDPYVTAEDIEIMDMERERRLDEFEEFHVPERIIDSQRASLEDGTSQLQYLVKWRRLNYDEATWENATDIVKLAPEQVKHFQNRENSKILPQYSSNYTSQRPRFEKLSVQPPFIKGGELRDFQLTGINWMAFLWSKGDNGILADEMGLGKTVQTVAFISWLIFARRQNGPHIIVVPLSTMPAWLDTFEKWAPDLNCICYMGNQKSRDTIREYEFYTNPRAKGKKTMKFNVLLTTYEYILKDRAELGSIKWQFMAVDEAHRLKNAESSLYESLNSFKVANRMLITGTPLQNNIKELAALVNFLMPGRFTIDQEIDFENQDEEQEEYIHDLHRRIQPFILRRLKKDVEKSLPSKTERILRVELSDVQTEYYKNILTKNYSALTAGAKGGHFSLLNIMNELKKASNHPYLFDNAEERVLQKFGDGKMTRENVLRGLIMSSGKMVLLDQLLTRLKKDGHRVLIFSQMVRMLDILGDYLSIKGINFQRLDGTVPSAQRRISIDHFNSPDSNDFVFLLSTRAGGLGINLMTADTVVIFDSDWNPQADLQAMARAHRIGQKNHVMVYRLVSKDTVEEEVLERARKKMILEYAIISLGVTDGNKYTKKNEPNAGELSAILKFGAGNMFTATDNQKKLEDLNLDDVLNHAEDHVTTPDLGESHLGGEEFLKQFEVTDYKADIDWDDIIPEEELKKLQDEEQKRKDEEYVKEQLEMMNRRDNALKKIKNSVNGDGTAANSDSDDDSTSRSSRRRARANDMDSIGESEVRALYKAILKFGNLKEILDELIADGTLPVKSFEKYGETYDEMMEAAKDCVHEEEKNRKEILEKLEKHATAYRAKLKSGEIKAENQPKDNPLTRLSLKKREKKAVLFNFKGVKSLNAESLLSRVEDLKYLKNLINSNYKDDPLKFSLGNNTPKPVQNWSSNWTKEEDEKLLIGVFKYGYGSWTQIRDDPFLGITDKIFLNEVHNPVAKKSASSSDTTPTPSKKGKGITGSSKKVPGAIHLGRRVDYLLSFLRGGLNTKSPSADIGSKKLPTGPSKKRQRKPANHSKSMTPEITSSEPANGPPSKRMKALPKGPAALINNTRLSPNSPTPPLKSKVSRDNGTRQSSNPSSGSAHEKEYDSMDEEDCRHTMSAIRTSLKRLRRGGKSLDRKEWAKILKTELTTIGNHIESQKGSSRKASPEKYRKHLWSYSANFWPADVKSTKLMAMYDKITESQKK
# Sialic acid-binding Ig-like lectin 9 (Homo sapiens), sequence (Q9Y336 whole entry): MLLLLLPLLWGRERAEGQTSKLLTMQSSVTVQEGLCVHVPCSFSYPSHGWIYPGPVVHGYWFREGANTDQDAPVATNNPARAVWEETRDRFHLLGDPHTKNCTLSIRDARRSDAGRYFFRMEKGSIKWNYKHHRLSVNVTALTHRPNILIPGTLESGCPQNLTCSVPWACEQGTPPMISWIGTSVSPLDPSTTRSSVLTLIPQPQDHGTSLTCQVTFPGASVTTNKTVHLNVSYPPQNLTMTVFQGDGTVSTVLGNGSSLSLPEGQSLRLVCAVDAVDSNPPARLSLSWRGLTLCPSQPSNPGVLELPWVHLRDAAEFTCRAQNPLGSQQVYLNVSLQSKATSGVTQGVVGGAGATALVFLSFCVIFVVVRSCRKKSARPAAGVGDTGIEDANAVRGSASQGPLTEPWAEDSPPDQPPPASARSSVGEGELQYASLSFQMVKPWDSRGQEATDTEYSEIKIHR
# Protein translocase subunit SecA (Escherichia coli (strain K12)), sequence (P10408 whole entry): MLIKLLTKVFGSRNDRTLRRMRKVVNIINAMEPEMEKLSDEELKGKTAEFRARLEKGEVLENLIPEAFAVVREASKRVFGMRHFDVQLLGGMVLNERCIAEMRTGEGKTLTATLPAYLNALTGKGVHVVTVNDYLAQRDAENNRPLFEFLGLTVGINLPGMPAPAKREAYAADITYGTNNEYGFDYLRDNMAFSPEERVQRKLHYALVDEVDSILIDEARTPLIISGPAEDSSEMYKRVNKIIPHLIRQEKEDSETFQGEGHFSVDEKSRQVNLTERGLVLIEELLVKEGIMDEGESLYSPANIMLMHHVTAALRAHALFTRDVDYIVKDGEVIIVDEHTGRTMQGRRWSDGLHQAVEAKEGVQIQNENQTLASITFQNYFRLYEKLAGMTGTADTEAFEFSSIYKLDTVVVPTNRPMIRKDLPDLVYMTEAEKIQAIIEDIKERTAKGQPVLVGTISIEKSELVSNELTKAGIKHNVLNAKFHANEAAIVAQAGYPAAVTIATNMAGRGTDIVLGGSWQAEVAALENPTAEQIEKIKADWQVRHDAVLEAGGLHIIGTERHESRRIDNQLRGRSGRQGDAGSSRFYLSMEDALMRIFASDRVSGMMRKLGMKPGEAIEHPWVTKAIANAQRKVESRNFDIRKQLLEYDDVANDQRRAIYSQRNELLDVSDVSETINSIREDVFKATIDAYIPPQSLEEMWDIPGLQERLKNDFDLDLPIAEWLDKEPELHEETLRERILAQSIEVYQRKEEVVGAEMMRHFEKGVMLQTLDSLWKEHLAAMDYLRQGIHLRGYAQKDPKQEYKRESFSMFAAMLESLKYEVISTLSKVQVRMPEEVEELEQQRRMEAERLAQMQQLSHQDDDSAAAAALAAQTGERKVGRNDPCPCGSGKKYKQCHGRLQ
Compound,Percent Effect [1] [%],Percent Effect [2] [%],Percent Effect [3] [%],Percent Effect [4] [%],Percent Effect [5] [%],Percent Effect [6] [%],Percent Effect [7] [%],Percent Effect [8] [%],Percent Effect [9] [%],Percent Effect [10] [%],Percent Effect [11] [%]
Cc1nnc2n1CCN(Cc1csc(CC(=O)N(C)C)n1)C2,-4.68,10.8,-6.55,9.69,-1.21,-2.03,3.77,9.18,5.94,13.4,0.846
CNC(=O)c1cccc(C2CNCCN2C)c1 (stereo unspecified),1.64,14.9,4.3,-1.87,-2.96,7.19,12.2,-5.37,0,6.49,-5.34
O=C1N(CCCc2ccccc2)CCCC1(O)CNCc1ccccc1 (stereo unspecified),-3.24,2.7,-10.2,31.6,4.4,-0.248,8.5,-7.46,8.6,18.5,-3.9
COc1ccc(C2CCCN2S(=O)(=O)N(C)CC(C)C)cc1 (stereo unspecified),-1.74,-6.94,6.36,-0.345,-2.62,-3.97,5.61,-1.6,-5.26,-10.3,-2.11
Cc1cccc(CC(=O)NCCCOC(C)C)c1,-0.872,18.2,0.619,-8.05,-3.75,0.712,9.8,27.8,9.71,19.5,-7.62
CN(Cc1cn2c(n1)CN(c1ncc(F)cn1)CC2)Cc1ccco1,-3.08,13.3,-4.28,-1.26,0.197,4.89,20.7,1.67,9.57,21.8,-5.99
Cn1ccnc1CN1CCC2(CC(=O)N(c3cccc(F)c3)C2)C1 (stereo unspecified),1.4,10.4,15,-4.43,-7.2,7.1,14.8,6.27,7.41,14.1,-7.71
Cc1ccc(CC(=O)N2CCOC(c3nc(C(C)(C)C)n[nH]3)C2)cn1 (stereo unspecified),-3.58,12.5,-9.66,13.3,4.76,-0.442,7.72,2.71,3.16,5.13,-2.81
Cc1ccc(CNC(=O)CN2CCN(CC(O)C3CC3)CC2)cc1 (stereo unspecified),-0.763,18.2,-0.209,-0.425,1.87,1.94,11.3,15.5,9.52,16.7,89.9
CCc1nc(C2CCCN2Cc2nc(C3CC3)no2)no1 (stereo unspecified),-0.343,2.6,-1.94,16.2,2.65,-12.4,9.15,-6.21,0,1.24,-6.42
COc1cc2nc3n(c(=O)c2cc1OC)CCN(C(C)=O)CC3,-1.86,4.05,9.32,3.01,0.593,-1.16,5.62,11.5,1.07,11.7,-1.39
O=C(c1ccsc1)N1C[C@@H](CN2CCCC2)[C@@H](CO)C1,-10,2.67,-3.05,-2.17,-5.36,-5.21,4.71,2.13,-1.64,-1.24,-4.1
Cc1noc(C)c1CNC(=O)N1CCC(C(O)c2ccccc2)CC1 (stereo unspecified),-4.23,11,-3.81,6.33,7.54,-4.79,-1.8,11.9,2.08,13.6,-3.08
O=C([C@H]1C[C@@H]2CCN(C3CCOCC3)C[C@@H]2O1)N1CCOCC1,4.05,5.33,-5.76,14.3,-3.48,-54.7,16.8,-8.99,7.29,12.5,-5.71
Cc1cnc(CNc2c(F)cccc2-n2cccn2)o1,3.66,12.5,-4.76,5.6,-8.46,2.65,13.7,5.49,4.21,5.13,101
CCN(Cc1nc2c(cnn2C)c(=O)[nH]1)c1cccc(F)c1,-1.38,11.4,6.32,2.17,-2.36,-6.24,15.3,9.49,1.04,15.2,-15.7
